Source: PubChem BioAssay (National Center for Advancing Translational Sciences (NCATS))
Shown are actives, neighbours in structure and some others; about 6% of the full set was active somewhere.
D3 antag: qHTS of D3 Dopamine Receptor Antagonist: qHTS. D(3) dopamine receptor (Homo sapiens), P35462. D3R cells, DiscoveRx beta-arrestin luminescence, antagonist mode; hits give low values. max response, negative = inhibition, %. 360,000 tested, 2.5% active; in the data active = max response below about -50%; note: % is set by controls: 0 for no effect and ±100 for the full control effect
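Cells expressing the human receptor were seeded at 1500 cells/well, incubated overnight at 37 degrees C in 5% CO2, then exposed to library compounds with dopamine controls for 90 minutes at 37 degrees C before luminescent detection.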
D1 PAM: Potentiators of Human D1 Dopamine Receptor: qHTS. D(1A) dopamine receptor (Homo sapiens), P21728. potentiation, % at 10 µM. 360,000 tested, 0.036% active. HEK293 TREx D1 cells, calcium flux, dopamine EC20 potentiation; in the data active = potentiation above about 30%; note: 0% is about no effect
Target sequence (P21728 whole entry, looked up): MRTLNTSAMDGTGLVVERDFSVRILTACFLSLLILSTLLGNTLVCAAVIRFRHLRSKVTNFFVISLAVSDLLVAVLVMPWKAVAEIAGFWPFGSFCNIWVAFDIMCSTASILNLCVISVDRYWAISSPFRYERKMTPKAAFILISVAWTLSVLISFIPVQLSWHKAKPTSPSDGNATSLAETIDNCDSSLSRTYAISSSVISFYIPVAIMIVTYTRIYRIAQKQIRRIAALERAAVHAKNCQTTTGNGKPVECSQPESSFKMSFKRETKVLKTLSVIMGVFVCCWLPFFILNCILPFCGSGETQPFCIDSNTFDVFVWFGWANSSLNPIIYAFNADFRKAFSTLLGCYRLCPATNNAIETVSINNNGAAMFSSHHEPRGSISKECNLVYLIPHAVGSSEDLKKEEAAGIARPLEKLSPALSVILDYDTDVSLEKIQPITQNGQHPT
D1 agonist: Allosteric Agonists of the Human D1 Dopamine Receptor: qHTS; D(1A) dopamine receptor (Homo sapiens), P21728; HEK293 T-REx D1 cells, calcium flux, agonist mode; activation, % at 2 µM; 360,000 tested, 1% active; AID 504660, 2011; in the data active = activation above about 30%; note: 0% is about no effect
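Inducible HEK293 T-REx D1 cells, force-coupled to calcium signalling, were plated at 4000 cells/well with tetracycline and held overnight at 30 C. After no-wash calcium dye loading, compound-evoked calcium rise over 180 s flagged agonists.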
D3 ag: qHTS of D3 Dopamine Receptor Agonist: qHTS; D(3) dopamine receptor (Homo sapiens), P35462; AID 652048, 2013; max activation, %; 410,000 tested, 0.58% active; D3R DiscoveRx beta-arrestin cells, luminescence, 90 min; in the data active = max activation above about 30%; note: 0% is about no effect
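Agonist mode: compounds and dopamine controls were applied to plated cells for 90 min at 37 degrees C after an overnight attachment at 1500 cells/well. Luminescent read-out followed 30 - 60 minutes at room temperature with DiscoveRx detection reagent.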
D1 antagonist: Antagonist of Human D 1 Dopamine Receptor: qHTS | D(1A) dopamine receptor (Homo sapiens), P21728 | HEK293 TREx D1 cells, calcium flux, dopamine EC80; hits give low values | activity change, negative = inhibition, % at 10 µM | 360,000 tested, 3.2% active | AID 504652, 2011; in the data active = activity change below about -30%; note: % is set by controls: 0 for no effect and ±100 for the full control effect
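Cells carrying a force-coupled, tetracycline-inducible human D1 receptor report calcium flux. Each well gets a 10 s baseline, compound with 180 s monitoring, then an EC80 dopamine stimulus with a second 180 s kinetic read.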
Active calls of the source: *; ? = inconclusive; · = not tested or not shown; ! = not active in a repeat.

SMILES	D3 antag	D1 PAM	D1 agonist	D3 ag	D1 antagonist
FC(F)(F)c1cccc(-c2nc3nc(Cl)c(Cl)nc3[nH]2)c1	-4	-8	33*	3	-35*
CC(C)(C)c1ccc(OCCCN2CCCC2)cc1	-11	-5	15	-2	-11
COc1ccc(S(=O)(=O)N2CCCC(C(=O)NCCC(C)C)C2)cc1 (centres undefined)	-5	-8	5	-2	-30*
O=C(CCn1c(=O)c2cccn2c2ccccc21)Nc1ccc(F)cc1	-65*	1	1	-20	33
Cc1coc2c(C)c3oc(=O)c(CCC(=O)NCCCn4ccnc4)c(C)c3cc12	-69*	0	1	-48	-9
CC(=O)N1CCC(N(C(=O)Nc2ccc(C)c(C)c2)C2CCCC2)CC1	34	-6	1	5	7
COc1ccc(NC(=O)c2ccc(-n3cccn3)c([N+](=O)[O-])c2)cc1	-9	-5	6	-3	-4
Cc1ccc(NC(=S)NCCO)c(C)c1	-56*	6	2	-7	2
C=CCNCCCOc1ccc(C)cc1Br	?	-5	6	-31	22
OC(COc1ccccc1F)CN1CCC(Cc2ccccc2)CC1 (centres undefined)	-81*	-18	16	-25	-42*
CC(=O)C1=C(O)C(=O)N(Cc2cccnc2)C1c1ccc(Cl)cc1 (centres undefined)	-50*	-2	2	35*	0
CC(C)(C)C(=O)Nc1ccc2nc(SCCOc3ccccc3Cl)sc2c1	·	3	30*	13	-1
CCc1ccc(Nc2sc(C(=O)c3ccc(F)cc3)c(N)c2S(=O)(=O)c2ccccc2)cc1	·	0	14	8	21
O=C(NC(=S)Nc1ccccn1)c1cccc([N+](=O)[O-])c1	0	-6	0	-10	-55*
O=C(CN1CCN(c2ccccc2)CC1)Nc1cccc(C(F)(F)F)c1	-50*	1	0	-23	-7
Cc1ccccc1-c1ccc(C(=O)NCc2ccccc2)o1	-12	-8	-1	-35	-42*
COc1ccc(NC(=O)CSc2nc(-c3ccccc3)cc(-c3cc(OC)c(OC)c(OC)c3)c2C#N)c(OC)c1	·	6	33*	0	4
Cc1cccc(-n2c(N)c(-c3nc4ccccc4n3C)c3nc4ccccc4nc32)c1	12	3	60*	-1	3
COC(=O)c1cc2nc(-c3ccc(OC)c(OC)c3)cc(C(F)(F)F)n2n1	-70*	0	1	0	6
COCCN1C(=O)c2[nH]nc(-c3ccccc3O)c2C1c1ccc(OCc2ccccc2)c(OC)c1 (centres undefined)	·	0	4	7	7
COc1cc(/C=C/C(=O)OCC(=O)NC(=O)NC23CC4CC(CC(C4)C2)C3)ccc1OCC#N	-53*	4	3	-7	-8
CC(C)Oc1ccc(CNC(=O)c2cnc3sc(N4CCCCC4)nn3c2=O)cc1	·	1	4	1	6
CCOc1ccc(S(=O)(=O)Nc2cc(Cl)ccc2OC)c2cccnc12	·	-2	2	0	1
Cc1ccc(C(=O)/C=C\NCc2ccccc2)cc1	6	0	4	8	17
COc1ccc(Oc2ncc(CN3CCN(c4ccccc4)CC3)s2)cc1	0	-1	1	35*	1
SMILES	D3 antag	D1 PAM	D1 agonist	D3 ag	D1 antagonist
CC(C)NC(=O)c1sc2nc(-c3cccs3)cc(-c3cccs3)c2c1N	?	-5	28	1	4
COc1ccc2c(c1)c1c(c(=O)n(-c3ccccc3)c(=O)n1CC(=O)Nc1ccc(F)cc1)n2C	·	-2	0	4	-1
CC(=O)c1cccc(NC(=O)N2C3CCC2CC(O)(c2cccnc2)C3)c1 (centres undefined)	-15	2	3	1	1
O=C(NCc1ccc(F)cc1)C1CCC(CNS(=O)(=O)c2cccs2)CC1 (centres undefined)	-1	7	6	-6	3
CC(C)OCCCNC(=O)CCCn1c(SCC(=O)c2ccc(Br)cc2)nc2c(sc3ccccc32)c1=O	·	1	1	-4	6
CCOC(=O)c1c(Nc2ccc(OC)cc2)nnc(-c2ccccc2)c1-c1ccccc1	·	1	0	15	9
CCOC(=O)c1sc2ncn(CC(=O)Nc3cccc(C)c3)c(=O)c2c1C	·	2	2	-16	-35*
CC(Oc1ccc(Br)cc1)C(=O)N(Cc1ccccc1)c1c(N)n(Cc2ccccc2)c(=O)[nH]c1=O (centres undefined)	-61*	·	·	-5	·
Cc1cc(/C=C2\C(=N)N3N=C(c4ccco4)SC3=NC2=O)c(C)n1Cc1ccccc1	-2	3	38*	5	-39*
Cc1onc(-c2ccccc2)c1C(=O)OCC(=O)NC(C)c1ccc(Cl)cc1 (centres undefined)	-26	·	71*	-5	-10
CCCCOc1ccc(Cn2c(=O)oc3ccc(C)cc32)cc1	·	-8	12	5	-79*
COc1ccc(-c2csc(N(CCCN(C)C)C(=O)c3ccccc3Cl)n2)cc1	-71*	·	·	-24	·
COc1ccc(NS(=O)(=O)c2ccc3c(c2)CCCN3C(=O)C2CCC2)cc1OC	·	-7	7	-12	-42*
Cc1cc2c(s1)c1cnn(Cc3c(F)ccc(C)c3F)c(=O)c1n2C	·	12	0	·	-24
O=C(NC1CCN(Cc2ccccc2)CC1)c1ccc(Cn2c(=O)c3ccccc3n(Cc3ccc(F)cc3)c2=O)cc1	·	0	0	-23	8
COc1cccc(NC(=S)N2CCN(C/C=C/c3ccccc3)CC2)c1	-10	0	2	0	-11
COc1ccccc1CNC(=O)C(=O)NCC(c1cccs1)S(=O)(=O)c1ccccc1 (centres undefined)	·	4	7	-17	·
O=C(C1CCCN(Cc2ccccc2C(F)(F)F)C1)N1CCCCC1 (centres undefined)	-88*	-2	1	1	-17
Cc1cccc(C(=O)N2CCN(Cc3ccc4c(c3)OCO4)CC2)c1	-80*	-3	0	-12	-13
CC(C)c1ccc(NC(=O)CN2C=NS(=O)(=O)c3ccccc32)cc1	·	-3	2	-22	6
